What all share (assay): DAPPL (digital affinity profiling via proximity ligation, sequencing); 10 mM Tris-HCl pH 7.5, 50 mM NaCl, 1 mM DTT, 4% glycerol, room temperature, 30 min; GST-TFs on glutathione beads, 16-mer random dsDNA library, 0.1% formaldehyde crosslink after washing; high values mean tight binding
Details in all cases: protein: recombinant; tags: N-terminal GST; dsDNA, one strand shown

One test concerns the target T1, FEV (Homo sapiens, UniProt Q99581 1-238).
T1 sequence: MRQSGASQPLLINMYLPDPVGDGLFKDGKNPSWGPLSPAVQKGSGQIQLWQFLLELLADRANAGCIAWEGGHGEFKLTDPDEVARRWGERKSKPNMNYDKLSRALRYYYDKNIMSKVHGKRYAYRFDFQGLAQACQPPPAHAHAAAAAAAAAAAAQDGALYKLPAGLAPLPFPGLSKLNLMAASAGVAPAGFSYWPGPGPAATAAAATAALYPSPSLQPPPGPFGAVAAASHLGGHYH
The gist of the method: (§1)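 In yeast, human transcription factors were expressed with a GST fusion, then pulled down on glutathione beads and given DNA barcodes. Pooled with a tag-only sample, they were exposed to 200 nmole of a 16-mer random double-stranded DNA library (Tris/NaCl/DTT/glycerol buffer, room temperature, 30 min), washed, crosslinked with 0.1% formaldehyde, proximity-ligated using BsaI/T4 ligase for 1 h at 37 °C, PCR-amplified and read on an Illumina NextSeq500. Each hexamer's frequency of reads for a factor, divided by the matching frequency for the tag-only sample, gives the binding signal.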

The next test deals with ETV5 (Homo sapiens, UniProt P41161 1-510). The gist of the method:
as §1

Another test addresses T2, SPIC (Homo sapiens, UniProt Q8N5J4 1-248).
T2 sequence: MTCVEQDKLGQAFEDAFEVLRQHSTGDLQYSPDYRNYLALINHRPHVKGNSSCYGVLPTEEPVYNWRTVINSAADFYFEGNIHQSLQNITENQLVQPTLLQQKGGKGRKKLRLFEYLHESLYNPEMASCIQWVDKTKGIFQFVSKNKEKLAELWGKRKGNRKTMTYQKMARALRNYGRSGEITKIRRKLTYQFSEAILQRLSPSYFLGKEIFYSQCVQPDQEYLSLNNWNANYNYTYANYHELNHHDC
The gist of the method: as §1

In another test the target is ELF4 (Homo sapiens, UniProt Q99607 1-663). The gist of the method:
as §1

A further test has as its target T3, ELK4 (Homo sapiens, UniProt P28324-2 1-405).
T3 sequence: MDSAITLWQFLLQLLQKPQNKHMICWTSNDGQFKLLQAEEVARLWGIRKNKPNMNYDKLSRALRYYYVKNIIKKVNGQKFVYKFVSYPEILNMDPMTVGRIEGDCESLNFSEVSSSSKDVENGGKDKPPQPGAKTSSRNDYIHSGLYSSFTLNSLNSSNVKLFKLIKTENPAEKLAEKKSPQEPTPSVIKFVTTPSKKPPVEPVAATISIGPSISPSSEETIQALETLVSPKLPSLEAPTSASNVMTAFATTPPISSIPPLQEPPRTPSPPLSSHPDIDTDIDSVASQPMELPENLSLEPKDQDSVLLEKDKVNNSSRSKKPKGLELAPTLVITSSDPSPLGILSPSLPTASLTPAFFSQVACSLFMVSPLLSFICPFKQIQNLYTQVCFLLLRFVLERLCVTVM
The gist of the method: as §1

The target of a further test is T4, ETV2 (Homo sapiens, UniProt O00321 1-342).
T4 sequence: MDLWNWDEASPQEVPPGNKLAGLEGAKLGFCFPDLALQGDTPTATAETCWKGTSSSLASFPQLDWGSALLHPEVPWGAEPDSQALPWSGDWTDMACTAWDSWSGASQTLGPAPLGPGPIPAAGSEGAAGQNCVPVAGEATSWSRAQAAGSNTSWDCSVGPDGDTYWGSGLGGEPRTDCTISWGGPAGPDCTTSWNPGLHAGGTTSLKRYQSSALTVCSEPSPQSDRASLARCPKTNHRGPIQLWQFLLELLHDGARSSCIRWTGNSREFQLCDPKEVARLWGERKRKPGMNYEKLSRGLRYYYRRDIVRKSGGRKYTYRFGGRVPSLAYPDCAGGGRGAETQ
The gist of the method: as §1

The next test concerns the target T5, ELF3 (Homo sapiens, UniProt P78545 1-371).
T5 sequence: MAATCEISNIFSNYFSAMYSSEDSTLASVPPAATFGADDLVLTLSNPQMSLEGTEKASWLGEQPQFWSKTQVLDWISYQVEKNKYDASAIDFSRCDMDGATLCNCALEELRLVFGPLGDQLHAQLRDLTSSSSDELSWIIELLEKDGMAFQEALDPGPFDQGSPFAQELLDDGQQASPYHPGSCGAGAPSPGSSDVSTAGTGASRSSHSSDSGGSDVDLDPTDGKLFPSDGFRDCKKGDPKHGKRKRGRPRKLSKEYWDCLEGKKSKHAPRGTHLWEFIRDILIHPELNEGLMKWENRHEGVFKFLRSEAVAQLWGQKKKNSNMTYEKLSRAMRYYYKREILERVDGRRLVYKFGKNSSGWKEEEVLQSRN
The gist of the method:
as §1

For a further test, the target named is ETV1 (Homo sapiens, UniProt P50549 1-477). The gist of the method: as §1
Chain of ETV1 (P50549 whole entry): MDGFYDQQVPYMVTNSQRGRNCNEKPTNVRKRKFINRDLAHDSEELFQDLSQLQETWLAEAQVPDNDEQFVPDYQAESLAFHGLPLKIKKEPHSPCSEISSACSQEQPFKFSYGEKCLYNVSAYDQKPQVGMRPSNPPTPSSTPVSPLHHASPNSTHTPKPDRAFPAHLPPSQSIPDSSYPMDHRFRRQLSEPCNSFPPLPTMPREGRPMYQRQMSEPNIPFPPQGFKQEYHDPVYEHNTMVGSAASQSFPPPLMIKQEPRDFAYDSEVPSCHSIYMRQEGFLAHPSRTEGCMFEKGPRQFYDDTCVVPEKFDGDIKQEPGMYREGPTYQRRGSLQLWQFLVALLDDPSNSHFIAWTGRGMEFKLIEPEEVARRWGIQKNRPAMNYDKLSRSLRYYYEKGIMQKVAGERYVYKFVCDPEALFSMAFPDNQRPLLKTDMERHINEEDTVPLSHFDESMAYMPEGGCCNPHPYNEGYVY

Chain of ETV5 (P41161 whole entry): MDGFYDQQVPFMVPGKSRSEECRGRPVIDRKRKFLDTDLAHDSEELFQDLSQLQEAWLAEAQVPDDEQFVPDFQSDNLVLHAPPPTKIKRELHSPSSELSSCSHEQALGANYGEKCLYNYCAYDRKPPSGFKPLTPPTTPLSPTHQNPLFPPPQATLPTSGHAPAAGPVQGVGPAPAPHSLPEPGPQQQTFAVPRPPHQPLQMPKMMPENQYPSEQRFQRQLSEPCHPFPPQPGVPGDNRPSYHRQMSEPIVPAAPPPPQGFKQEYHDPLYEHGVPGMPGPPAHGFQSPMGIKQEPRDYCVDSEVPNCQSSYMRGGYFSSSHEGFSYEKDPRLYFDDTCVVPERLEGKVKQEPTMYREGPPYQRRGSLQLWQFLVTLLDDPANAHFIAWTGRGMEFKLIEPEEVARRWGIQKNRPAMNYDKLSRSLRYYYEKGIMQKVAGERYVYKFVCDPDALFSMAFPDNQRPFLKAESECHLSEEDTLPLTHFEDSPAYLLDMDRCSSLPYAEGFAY
Chain of ELF4 (Q99607 whole entry): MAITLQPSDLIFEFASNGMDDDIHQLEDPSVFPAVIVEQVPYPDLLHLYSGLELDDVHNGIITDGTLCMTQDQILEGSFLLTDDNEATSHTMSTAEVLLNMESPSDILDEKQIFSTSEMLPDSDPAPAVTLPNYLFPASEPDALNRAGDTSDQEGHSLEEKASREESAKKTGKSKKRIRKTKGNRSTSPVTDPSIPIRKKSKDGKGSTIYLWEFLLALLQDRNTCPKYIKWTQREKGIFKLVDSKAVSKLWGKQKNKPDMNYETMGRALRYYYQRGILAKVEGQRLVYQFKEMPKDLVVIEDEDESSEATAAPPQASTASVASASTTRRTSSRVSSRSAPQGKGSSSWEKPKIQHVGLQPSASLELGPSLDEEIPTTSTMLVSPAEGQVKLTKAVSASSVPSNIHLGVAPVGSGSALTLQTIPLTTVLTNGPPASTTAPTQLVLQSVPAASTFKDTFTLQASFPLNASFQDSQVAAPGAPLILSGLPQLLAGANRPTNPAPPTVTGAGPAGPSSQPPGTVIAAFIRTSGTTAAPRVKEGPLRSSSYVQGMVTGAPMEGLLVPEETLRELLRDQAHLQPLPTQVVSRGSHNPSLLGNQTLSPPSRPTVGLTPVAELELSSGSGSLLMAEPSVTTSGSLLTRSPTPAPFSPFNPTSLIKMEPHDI

Regarding CTGGTC, the binding signal is 1.11 fold enrichment (6-mer frequency, TF over GST control) with FEV; 1.22 fold enrichment (6-mer frequency, TF over GST control) with ETV5; 1.2 fold enrichment (6-mer frequency, TF over GST control) with SPIC; 1.16 fold enrichment (6-mer frequency, TF over GST control) in the test with ELF4; 1.19 fold enrichment (6-mer frequency, TF over GST control) with ELK4; 1.27 fold enrichment (6-mer frequency, TF over GST control) with ETV2. For the same sequence, the binding signal with ELF3 is 1.05 fold enrichment (6-mer frequency, TF over GST control); with ETV1, 1.07 fold enrichment (6-mer frequency, TF over GST control).

For the sequence ACTGCA, the binding signal was 1.18 fold enrichment (6-mer frequency, TF over GST control) with FEV; 1.2 fold enrichment (6-mer frequency, TF over GST control) with ETV5; 1.34 fold enrichment (6-mer frequency, TF over GST control) with SPIC; 1.09 fold enrichment (6-mer frequency, TF over GST control) with ELF4; 1.25 fold enrichment (6-mer frequency, TF over GST control) in the test with ELK4; 1 fold enrichment (6-mer frequency, TF over GST control) with ETV2. Also, the binding signal is 1.08 fold enrichment (6-mer frequency, TF over GST control) in the test with ELF3 and 1.01 fold enrichment (6-mer frequency, TF over GST control) in the test with ETV1.

In the case of TGCACA, the binding signal with FEV is 1.14 fold enrichment (6-mer frequency, TF over GST control); in the test with ETV5, 1.13 fold enrichment (6-mer frequency, TF over GST control); in the test with SPIC, 1.15 fold enrichment (6-mer frequency, TF over GST control); with ELF4 it was 1.12 fold enrichment (6-mer frequency, TF over GST control); with ELK4 it was 1.11 fold enrichment (6-mer frequency, TF over GST control); with ETV2, 1.15 fold enrichment (6-mer frequency, TF over GST control). For the same sequence, the binding signal with ELF3 is 1.26 fold enrichment (6-mer frequency, TF over GST control); with ETV1, 1.09 fold enrichment (6-mer frequency, TF over GST control).

Consider CCGCCC, for which the binding signal is 1.38 fold enrichment (6-mer frequency, TF over GST control) with FEV; 1.34 fold enrichment (6-mer frequency, TF over GST control) in the test with ETV5; 1.33 fold enrichment (6-mer frequency, TF over GST control) with SPIC; 1.4 fold enrichment (6-mer frequency, TF over GST control) with ELF4; 1.08 fold enrichment (6-mer frequency, TF over GST control) in the test with ELK4; 1.2 fold enrichment (6-mer frequency, TF over GST control) with ETV2. Moreover, the binding signal in the test with ELF3 was 1.28 fold enrichment (6-mer frequency, TF over GST control); in the test with ETV1, 1.26 fold enrichment (6-mer frequency, TF over GST control).

For CTGTCC, the binding signal with FEV is 1.19 fold enrichment (6-mer frequency, TF over GST control); with ETV5, 1.41 fold enrichment (6-mer frequency, TF over GST control); in the test with SPIC, 1.13 fold enrichment (6-mer frequency, TF over GST control); in the test with ELF4 it was 1.28 fold enrichment (6-mer frequency, TF over GST control); with ELK4, 1.24 fold enrichment (6-mer frequency, TF over GST control); with ETV2, 1.2 fold enrichment (6-mer frequency, TF over GST control). The binding signal was 1.17 fold enrichment (6-mer frequency, TF over GST control) in the test with ELF3 and 1.4 fold enrichment (6-mer frequency, TF over GST control) with ETV1.

Regarding GTTTTG, the binding signal in the test with FEV was 1.16 fold enrichment (6-mer frequency, TF over GST control); with ETV5, 1.28 fold enrichment (6-mer frequency, TF over GST control); in the test with SPIC, 1.34 fold enrichment (6-mer frequency, TF over GST control); in the test with ELF4, 1.18 fold enrichment (6-mer frequency, TF over GST control); with ELK4 it was 1.22 fold enrichment (6-mer frequency, TF over GST control); in the test with ETV2, 1.26 fold enrichment (6-mer frequency, TF over GST control). Further, the binding signal is 1.03 fold enrichment (6-mer frequency, TF over GST control) in the test with ELF3 and 1.25 fold enrichment (6-mer frequency, TF over GST control) with ETV1.

Consider CTACAG, for which the binding signal is 1.04 fold enrichment (6-mer frequency, TF over GST control) with FEV; 1.07 fold enrichment (6-mer frequency, TF over GST control) with ETV5; 1.04 fold enrichment (6-mer frequency, TF over GST control) in the test with SPIC; 1.02 fold enrichment (6-mer frequency, TF over GST control) with ELF4; 1.07 fold enrichment (6-mer frequency, TF over GST control) with ELK4; 1.02 fold enrichment (6-mer frequency, TF over GST control) with ETV2. For the same sequence, the binding signal in the test with ELF3 was 1 fold enrichment (6-mer frequency, TF over GST control); in the test with ETV1, 1.06 fold enrichment (6-mer frequency, TF over GST control).

(Values after article PMC7862700, “An all-to-all approach to the identification of sequence-specific readers for epigenetic DNA modifications on cytosine”.)
